Test results from PubChem BioAssay (EPA / NIEHS).
Where “and” joins values, the source holds several entries; their conditions need not be identical. Equal values may be shown once. Records with an inconclusive call do not appear. Some structures have more than one record in an assay (separate samples or runs), and their calls can disagree. Calls of active or inactive are those of the source. Rule for the calls, unless noted: active = hit-call score of the fitted dose curve at least 0.9, where 1 is the maximum; inactive = score below 0.9.

Columns and labels:
[1] = target: human RAR-related Orphan Receptor gamma (RORg), RORC (gene 6097) (UniProt P51449); assay: ATG_RORg_TRANS: Attagene TRANS-FACTORIAL HepG2 Assay for human RAR-related Orphan Receptor gamma (RORg) (AID 2283011; active = hit-call score of the fitted dose curve at least 0.9, where 1 is the maximum;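 for AC50: potency for induction of reporter transcripts above DMSO so activators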)
Sequence of human RAR-related Orphan Receptor gamma (RORg), RORC (gene 6097) (P51449 whole entry, looked up, the tested form may be a part): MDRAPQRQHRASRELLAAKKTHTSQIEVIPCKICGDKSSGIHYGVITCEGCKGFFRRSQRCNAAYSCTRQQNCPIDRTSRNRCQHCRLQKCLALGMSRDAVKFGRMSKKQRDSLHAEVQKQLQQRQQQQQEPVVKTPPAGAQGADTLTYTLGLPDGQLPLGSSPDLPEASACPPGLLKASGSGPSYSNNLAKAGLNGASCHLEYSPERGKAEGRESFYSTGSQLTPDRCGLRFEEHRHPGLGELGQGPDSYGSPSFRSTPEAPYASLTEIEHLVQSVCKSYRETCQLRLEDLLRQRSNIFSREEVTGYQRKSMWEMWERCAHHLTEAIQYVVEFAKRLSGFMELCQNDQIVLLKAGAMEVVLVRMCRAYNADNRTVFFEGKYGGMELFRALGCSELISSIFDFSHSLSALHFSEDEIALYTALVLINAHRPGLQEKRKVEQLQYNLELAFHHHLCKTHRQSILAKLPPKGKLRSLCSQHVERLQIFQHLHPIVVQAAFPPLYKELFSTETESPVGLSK
Method in brief: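 Transient MRTU transfection of HepG2 (TRANS format, exogenous NR-Gal4 chimera). 24 h dosing. Total RNA → oligo(dT) RT → PCR → 6-FAM labelling → HpaI cut → CE. Gain vs DMSO.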

[2] = target: Retinoic acid receptor RXR-alpha (Homo sapiens) (UniProt P19793); assay: ATG_RXRa_TRANS: Attagene TRANS-FACTORIAL HepG2 Assay for human Retinoid X Receptor alpha (RXRa) (AID 2283012; active = hit-call score of the fitted dose curve at least 0.9, where 1 is the maximum)
Sequence of Retinoic acid receptor RXR-alpha (Homo sapiens) (P19793 whole entry, looked up, the tested form may be a part): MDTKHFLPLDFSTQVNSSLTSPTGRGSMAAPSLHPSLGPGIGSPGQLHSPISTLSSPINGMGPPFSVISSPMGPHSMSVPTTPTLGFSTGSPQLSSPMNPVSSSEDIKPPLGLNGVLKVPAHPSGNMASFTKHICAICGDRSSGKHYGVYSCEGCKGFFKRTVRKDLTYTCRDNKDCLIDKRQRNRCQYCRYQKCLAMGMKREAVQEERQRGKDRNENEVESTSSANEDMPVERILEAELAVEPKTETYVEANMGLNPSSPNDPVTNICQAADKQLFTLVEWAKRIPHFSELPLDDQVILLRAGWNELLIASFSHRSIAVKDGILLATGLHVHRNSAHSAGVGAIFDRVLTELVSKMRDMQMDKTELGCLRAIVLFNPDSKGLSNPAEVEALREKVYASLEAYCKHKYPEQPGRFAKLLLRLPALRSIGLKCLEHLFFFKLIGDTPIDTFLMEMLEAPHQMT
Method in brief: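 Read-out: fluorescent reporter-transcript fragments quantified by capillary electrophoresis after RT-PCR. Transiently transfected HepG2 cells carrying GAL4-UAS reporters and NR-GAL4 chimeras were exposed to chemical for 24 h; activity scored as increase over DMSO.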

[3] = target: human Retinoid X Receptor beta (RXRb), RXRB (gene 6257) (UniProt P28702); assay: ATG_RXRb_TRANS: Attagene TRANS-FACTORIAL HepG2 Assay for human Retinoid X Receptor beta (RXRb) (AID 2283013; active = hit-call score of the fitted dose curve at least 0.9, where 1 is the maximum)
Sequence of human Retinoid X Receptor beta (RXRb), RXRB (gene 6257) (P28702 whole entry, looked up, the tested form may be a part): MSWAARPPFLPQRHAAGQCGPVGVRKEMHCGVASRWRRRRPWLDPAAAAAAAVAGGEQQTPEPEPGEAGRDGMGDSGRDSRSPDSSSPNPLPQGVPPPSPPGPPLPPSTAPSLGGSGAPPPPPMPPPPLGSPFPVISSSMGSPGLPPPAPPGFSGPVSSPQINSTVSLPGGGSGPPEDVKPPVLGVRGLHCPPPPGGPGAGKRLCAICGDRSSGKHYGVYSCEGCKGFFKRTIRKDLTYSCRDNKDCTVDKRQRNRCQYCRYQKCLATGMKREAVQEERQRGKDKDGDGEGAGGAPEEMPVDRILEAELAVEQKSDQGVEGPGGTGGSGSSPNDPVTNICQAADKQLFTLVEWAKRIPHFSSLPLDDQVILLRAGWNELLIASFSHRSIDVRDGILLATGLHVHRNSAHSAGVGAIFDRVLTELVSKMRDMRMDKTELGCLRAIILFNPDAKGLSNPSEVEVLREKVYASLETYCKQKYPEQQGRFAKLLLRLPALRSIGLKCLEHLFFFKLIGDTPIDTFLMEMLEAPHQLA
Method in brief: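 Read-out: reporter mRNA induction via RT-PCR plus capillary electrophoresis fluorescence, analysed as signal increase relative to DMSO. Cells were human HepG2, transiently transfected with GAL4-UAS reporter constructs and chimeric receptor-Gal4 fusions, dosed for 24 h.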

[4] = target: human Thyroid Receptor alpha (THRa1), THRA (gene 7067) (UniProt P10827); assay: ATG_THRa1_TRANS: Attagene TRANS-FACTORIAL HepG2 Assay for human Thyroid Receptor alpha (THRa1) (AID 2283014; active = hit-call score of the fitted dose curve at least 0.9, where 1 is the maximum)
Sequence of human Thyroid Receptor alpha (THRa1), THRA (gene 7067) (P10827 whole entry, looked up, the tested form may be a part): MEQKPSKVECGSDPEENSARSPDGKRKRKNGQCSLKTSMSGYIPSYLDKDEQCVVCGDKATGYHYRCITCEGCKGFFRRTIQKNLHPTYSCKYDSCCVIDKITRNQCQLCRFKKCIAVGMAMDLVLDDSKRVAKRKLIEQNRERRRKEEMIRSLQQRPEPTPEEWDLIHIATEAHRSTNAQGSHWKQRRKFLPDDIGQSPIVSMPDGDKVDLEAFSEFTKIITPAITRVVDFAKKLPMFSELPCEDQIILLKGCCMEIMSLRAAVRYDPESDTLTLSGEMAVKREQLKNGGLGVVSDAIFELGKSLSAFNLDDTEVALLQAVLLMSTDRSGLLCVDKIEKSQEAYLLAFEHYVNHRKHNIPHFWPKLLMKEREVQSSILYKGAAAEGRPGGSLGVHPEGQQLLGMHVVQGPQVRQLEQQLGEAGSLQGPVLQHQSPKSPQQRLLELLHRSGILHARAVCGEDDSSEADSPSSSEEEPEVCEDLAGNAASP
Method in brief: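 Transient HepG2 transfection, NR-Gal4 chimera driving GAL4-UAS reporters; 24 h compound exposure; total RNA, oligo(dT) RT, PCR, fluorescent primer extension, capillary electrophoresis. Upward direction vs DMSO control.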

[5] = read-out: E-selectin (Homo sapiens) (UniProt P16581); assay: BSK_3C_Eselectin: BioMAP Diversity Plus: 3C Assay for Eselectin Biomarker Activity (AID 2283015); conditions: primary human endothelial cells (HUVEC); actives raise or lower the signal;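 for outcome: cell surface E-selectin protein quantified by ELISA 24 h after dosing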
Method in brief: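 HUVEC, 3C stimulation; compound exposure 24 h; E-selectin by ELISA; gain- or loss-of-signal fitted bidirectionally vs DMSO baseline.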

[6] = read-out: Interleukin-1 alpha (IL1a), IL1A (gene 3552); assay: BSK_BE3C_IL1a: BioMAP Diversity Plus: BE3C Assay for Interleukin-1 alpha (IL1a) Biomarker Activity (AID 2283016); conditions: primary human bronchial epithelial cells; actives raise or lower the signal
Method in brief: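 ELISA read-out of IL-1a from human lung bronchial epithelial primary cells, 24 h post-dose. Gain or loss of signal fitted relative to DMSO negative control.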

[7] = read-out: Monocyte Chemoattractant Protein-1 (MCP1), CCL2 (gene 6347); assay: BSK_3C_MCP1: BioMAP Diversity Plus: 3C Assay for Monocyte Chemoattractant Protein-1 (MCP1) Biomarker Activity (AID 2283017); conditions: primary human endothelial cells (HUVEC); actives raise or lower the signal
Method in brief: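 HUVEC, 3C system; 24 h chemical exposure; MCP-1 by ELISA; bidirectional curve fit vs DMSO baseline.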

[8] = read-out: Monocyte Chemoattractant Protein-1 (MCP1), CCL2 (gene 6347); assay: BSK_4H_MCP1: BioMAP Diversity Plus: 4H Assay for Monocyte Chemoattractant Protein-1 (MCP1) Biomarker Activity (AID 2283018); conditions: primary human endothelial cells (HUVEC); actives raise or lower the signal
Method in brief: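 HUVEC primary cells, 24 h post-dose, MCP-1 by ELISA. Gain or loss of signal fitted bidirectionally vs DMSO baseline. Cytotoxicity: SRB stain (0.1% after 10% TCA fixation), read 560 nm, parallel cultures.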

[9] = read-out: Human Leukocyte Antigen - DR isotype (HLADR), HLA-DRA (gene 3122); assay: BSK_3C_HLADR: BioMAP Diversity Plus: 3C Assay for Human Leukocyte Antigen - DR isotype (HLADR) Biomarker Activity (AID 2283019); conditions: primary human endothelial cells (HUVEC); actives raise or lower the signal;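 for outcome: ELISA of cell-surface HLA-DR on HUVEC 24 h after dosing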
Method in brief: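 HUVEC, 3C stimulation, 24 h post-dose; HLA-DR by ELISA; bidirectional curve fit vs DMSO baseline; gain or loss of signal scored.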

[10] = read-out: Interleukin-8 (IL8), CXCL8 (gene 3576); assay: BSK_3C_IL8: BioMAP Diversity Plus: 3C Assay for Interleukin-8 (IL8) Biomarker Activity (AID 2283020); conditions: primary human endothelial cells (HUVEC); actives raise or lower the signal
Method in brief: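 HUVEC, 3C stimulation; 24 h compound exposure; IL-8 read by ELISA; gain or loss of signal fitted relative to DMSO control.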

Sequence of E-selectin (Homo sapiens) (P16581 whole entry, looked up): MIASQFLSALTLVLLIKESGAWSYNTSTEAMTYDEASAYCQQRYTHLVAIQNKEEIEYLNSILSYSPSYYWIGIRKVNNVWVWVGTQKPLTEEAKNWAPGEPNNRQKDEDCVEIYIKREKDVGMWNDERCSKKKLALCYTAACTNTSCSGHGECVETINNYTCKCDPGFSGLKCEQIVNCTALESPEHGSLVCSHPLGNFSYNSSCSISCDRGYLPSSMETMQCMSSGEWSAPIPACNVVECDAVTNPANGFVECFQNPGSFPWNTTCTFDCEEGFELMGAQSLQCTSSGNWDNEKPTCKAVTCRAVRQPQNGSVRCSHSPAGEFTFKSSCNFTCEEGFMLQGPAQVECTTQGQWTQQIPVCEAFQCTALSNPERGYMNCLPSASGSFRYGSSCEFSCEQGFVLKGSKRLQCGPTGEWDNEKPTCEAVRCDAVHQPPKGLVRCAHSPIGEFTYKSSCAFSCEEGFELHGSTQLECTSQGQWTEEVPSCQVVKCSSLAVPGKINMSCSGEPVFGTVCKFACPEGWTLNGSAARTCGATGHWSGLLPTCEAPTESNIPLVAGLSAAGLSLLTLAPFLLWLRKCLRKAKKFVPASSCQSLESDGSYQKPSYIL

Row | SMILES | outcome [1] | AC50 [2] | outcome [2] | AC50 [3] | outcome [3] | outcome [4] | outcome [5] | outcome [6] | outcome [7] | outcome [8] | outcome [9] | outcome [10] | AC50 [5] | AC50 [6] | AC50 [7] | AC50 [8] | AC50 [9] | AC50 [1]
1 | O=C1O[C@H]([C@@H](O)CO)C(O)=C1O | inactive | 26.6 µM (active) | inactive | 35.9 µM (active) | inactive | inactive | inactive | inactive | inactive | inactive | inactive | inactive |  |  |  |  |  | 
2 | CC(C)(O)c1ccc(CNC(=O)c2cccnc2Oc2ccc3nonc3c2)cc1 | inactive |  | inactive |  | inactive |  | inactive | inactive | inactive | inactive | inactive |  |  |  |  |  |  | 
3 | CCO[Si](CCCNC(N)=O)(OCC)OCC | inactive |  | inactive |  | inactive |  | inactive | inactive | inactive | inactive | inactive | inactive |  |  |  |  |  | 
4 | Cc1ccc(C(C)C)cc1 | inactive |  |  |  | inactive | inactive | inactive | inactive | inactive | inactive | inactive | inactive |  |  |  |  |  | 
5 | Cc1ccc2oc(CN(Cc3ccccc3)C(=O)Nc3c(F)cc(F)cc3F)c(-c3ccc(Cl)cc3)c2c1 |  |  | inactive |  | inactive | inactive | inactive | inactive | inactive | inactive |  |  |  |  |  |  |  | 
6 | Cc1cccc2ccccc12 | inactive |  | inactive |  | inactive | inactive | inactive | inactive | inactive | inactive | inactive |  |  |  |  |  |  | 
7 | CN(C[C@@H](CC[N+]12CCC(C3CCCCC3)(CC1)CC2)c1ccc(Cl)c(Cl)c1)C(=O)c1cc(C(F)(F)F)cc(C(F)(F)F)c1 | inactive |  | inactive |  | inactive | inactive |  |  |  |  |  |  | 27.5 µM (active) | 27.6 µM (active) | 21.1 µM (active) | 27.2 µM (active) | 14.6 µM (active) | 
8 | O=C(O)Cn1c(=O)n(Cc2ccc(Br)cc2F)c(=O)c2ccc(Cl)cc21 | inactive |  | inactive |  |  |  | inactive | inactive | inactive | inactive | inactive | inactive |  |  |  |  |  | 
9 | O=c1c(-c2ccc(O)cc2)coc2cc(O)cc(O)c12 | inactive |  | inactive | 25.2 µM (active) and 27.2 µM (active) | inactive | inactive | inactive |  |  |  |  |  |  |  | 25.3 µM (active) | 8.42 µM (active) | 21.1 µM (active) | 26.5 µM (active)
